CHO-K1 Ca antag – M1 antagonist counterscreen hit in parental CHO-K1 cells. ATP-induced calcium, Fluo-8 fluorescence. inhibition, % at 3 µM. 0.6% of 360,000 active. AID 602250;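 active means inhibition above a per-plate cutoff, the plate's mean sample inhibition plus 3 SD, cut at about 24% in these data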;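 further: 0% = DMSO plus EC80 ATP and 100% = DMSO alone without ATP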
NTR1 agonist – agonists of human neurotensin receptor NTR1; P30989; NTR1-U2OS beta-arrestin-GFP spot imaging, agonist mode; activation, % at 20 µM; 0.17% of 330,000 active; AID 493036;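 active means activation at or above 40% of the spot to cytoplasm intensity ratio, with at least 20 cells analyzed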;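 further: 0% = DMSO without peptide and 100% = 100 nM NTR1 peptide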
Target sequence (P30989 whole entry, looked up): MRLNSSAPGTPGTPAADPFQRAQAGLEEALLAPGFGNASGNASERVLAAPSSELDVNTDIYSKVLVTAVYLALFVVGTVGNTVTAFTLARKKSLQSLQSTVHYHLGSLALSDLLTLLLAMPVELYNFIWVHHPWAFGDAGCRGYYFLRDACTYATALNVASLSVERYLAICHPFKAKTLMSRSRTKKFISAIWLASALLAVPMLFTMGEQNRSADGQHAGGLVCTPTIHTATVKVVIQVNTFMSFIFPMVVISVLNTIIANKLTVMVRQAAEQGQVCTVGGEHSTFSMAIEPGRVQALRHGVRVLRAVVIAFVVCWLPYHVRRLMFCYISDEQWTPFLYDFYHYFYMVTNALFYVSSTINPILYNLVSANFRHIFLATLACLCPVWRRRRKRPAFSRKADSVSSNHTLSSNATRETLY
ANO1 activ – activates or potentiates the mouse TMEM16A chloride channel. Q8BHY3. HEK293 TMEM16A/YFP-H148Q/I152L, iodide quench fluorescence; stronger effect = lower value. B-score at 10 µM. 0.3% of 340,000 active. AID 623877;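 active means fluorescence-ratio B-score plate-corrected deviation score at least 3 library SD below zero, with starting fluorescence score within 5 deviations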;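 further: channel opened by trigger with iodide after compound preincubation; score built on the fluorescence ratio of max minus min over baseline; more negative score means more quench and so TMEM16A activation or potentiation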
CHO-K1 Ca ag – counter-screen for M1 agonists: effect in parental CHO-K1 cells | Fluo-8 calcium fluorescence; scaled to maximal ATP response, vehicle zero | activation, % at 3 µM | 0.48% of 360,000 active; in the data active means activation above about 15%;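 further: untransfected CHO-K1 host cells lacking M1 receptor as counterscreen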
ANO1 block – blocks the mouse calcium-activated chloride channel TMEM16A | 1.2% of 310,000 active | HEK293 TMEM16A/YFP iodide influx fluorescence, ionomycin | normalized B-score (activity score, 25-100; higher = stronger inhibition) at 10 µM | Q8BHY3;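 active means ratio plate-corrected score three or more library SD toward inhibition, starting fluorescence score within five deviations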;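 further: score derived from kinetic fluorescence span divided by baseline fluorescence per well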
M1 PAM parental – nonselective activator or artifact in parental CHO-K1 calcium assay; ATP EC20, Fluo-8 calcium fluorescence; 0% at ATP EC20, 100% at ATP max; activation, % at 3 µM; 0.02% of 360,000 active;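 active means activation above the run cutoff, the mean activation of all test compounds plus 3 SD, cut at about 40% in these data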;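 further: peak over basal fluorescence ratio in a 140 s read after ATP addition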
TMEM16A reconf – TMEM16A (mouse) chloride channel inhibition, re-confirmation | AID 652189 | shares compounds with ANO1 block | inhibition, % at 10 µM | HEK293 TMEM16A/YFP-H148Q, iodide quench fluorescence; ionomycin added to raise cell calcium | 39% of 2,300 active;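 active means mean duplicate percent inhibition, scaled so buffer wells are 0 and the reference blocker 100, over three buffer SD above buffer mean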
TMEM16A Ca cntr – alters calcium mobilization in TMEM16A HEK293 cells, counter-screen; shares compounds with ANO1 block; TMEM16A/YFP HEK293, Fluo4 calcium mobilization; calcium response (% of ionomycin), % at 10 µM; 2% of 2,300 active; AID 652231;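 active means duplicate-averaged calcium signal over 20% of the ionomycin maximum, relative to buffer baseline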;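 further: each well's signal is peak minus trough fluorescence divided by its pre-addition baseline; 0% = buffer wells and 100% = ionomycin wells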
Parental YFP cnt – acts in parental YFP-HEK293 cells lacking TMEM16A, counter-screen; iodide YFP quench, ionomycin; shares compounds with ANO1 block; 2,300 tested, under 10 active; YFP ratio F(max-min)/F0 at 10 µM;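 active means yellow fluorescent protein signal ratio exceeding the buffer control mean by over 5 SD of those controls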;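 further: ratio is mean of duplicate wells from kinetic YFP trace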
ClC-1 rat inh – selectivity of TMEM16A inhibitors: inhibition of rat ClC-1 chloride channel; ratio percent, % at 10 µM; 2,300 tested, under 10 active; CHO ClC-1-YFP, iodide influx fluorescence quench; iodide control reads 0, buffer control 100; shares compounds with ANO1 block; AID 652236;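 active means duplicate-mean ratio percent above the mean of iodide-only control wells, which defines zero, plus 5 of their SD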;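 further: higher percent means stronger block of ClC-1 iodide influx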
* hit, by the source's call; i = inactive; nt = no result shown. Only some compounds are listed: those with a hit (about 2.2% of all), similar ones and a draw of the others.

SMILES	CHO-K1 Ca antag	NTR1 agonist	ANO1 activ	CHO-K1 Ca ag	ANO1 block	M1 PAM parental	TMEM16A reconf	TMEM16A Ca cntr	Parental YFP cnt	ClC-1 rat inh
O=C1NC[C@H](CCCCN2CCN(CCc3ccccc3)C(=O)C2=O)N(CCc2ccccc2)C1=O	-11	nt	nt	0	nt	0	nt	nt	nt	nt
COc1ccc([C@H]2CC(=O)C[C@@H](CCn3cccn3)O2)cc1	-9	nt	nt	0	nt	1	nt	nt	nt	nt
CCCCN1C(=O)C(CC(=O)NCCN2CCOCC2)CC(C(=O)N2CCCCCC2)=C1C (stereo not given)	6	nt	nt	0	nt	-6	nt	nt	nt	nt
CCOc1ccc(C(=O)C(C)OC(=O)C2CCN(c3ccc(C(F)(F)F)cn3)CC2)cc1 (stereo not given)	-3	3	i	0	25*	-10	i	i	-1.1	-12
Cc1ccc(SCC2(O)CCN(C(=O)c3ccc(Cl)cc3)CC2)cc1	-2	0	i	4	25*	13	i	i	-0.93	0
COC(=O)Cc1ccc(NC(=S)Nc2ccc(N3CCOCC3)cc2)cc1	-15	2	i	0	25*	13	i	i	-0.95	-10
CCN1CCN(c2ccc(NC(=O)c3ccc(Cl)c(S(=O)(=O)N4CCCC4)c3)cc2)CC1	9	1	i	3	nt	-19	nt	nt	nt	nt
CCC1=NN(C(=O)c2ccccc2O)C(O)(c2ccccc2)C1 (stereo not given)	-4	1	i	1	25*	-10	i	i	-0.91	-10
O=S1(=O)CC(N2CCN(c3ccccn3)CC2)CN1Cc1ccccc1 (stereo not given)	13	nt	nt	1	nt	3	nt	nt	nt	nt
CCOc1cc(/C=N/N=C(/N)c2nonc2N)cc(Br)c1OCc1ccc(Cl)cc1	-7	2	i	0	100*	2	i	i	-1	1
CCN1CCN(CC(O)COC(C)C)CC1 (stereo not given)	-6	1	i	1	25*	17	i	i	-1.2	-14
CCCCCCCSc1nnc(-c2ccccc2N)c(=O)[nH]1	-7	4	i	0	i	13	nt	nt	nt	nt
CC(Cc1cccs1)NC(=S)Nc1ccc(Cl)cc1 (stereo not given)	13	2	i	9	25*	-5	38%*	i	-1.2	-15
COC(=O)[C@]12CCCCC=C1N(Cc1ccccc1)C(=O)[C@H](CC(=O)N1CCSCC1)C2	3	nt	nt	5	nt	-7	nt	nt	nt	nt
O=C(/C=C/[C@H]1O[C@@H](n2cnc3c(NC(=O)c4ccccc4)ncnc32)[C@H](O)[C@@H]1O)NCCCN1CCCC1=O	10	nt	nt	0	nt	10	nt	nt	nt	nt
Cc1ccc(NC(=S)NNC(=O)CSc2nnc(-c3ccc(Cl)cc3)n2C2CCCCC2)cc1	-10	1	i	0	i	21	nt	nt	nt	nt
CCN(CC)S(=O)(=O)c1cccc(-c2nnc(SCCOc3ccc(Cl)cc3)o2)c1	-8	-1	i	0	i	18	nt	nt	nt	nt
Cc1cccc(S(=O)(=O)C(C#N)c2nc3ccccc3nc2N2CC(C)OC(C)C2)c1 (stereo not given)	3	2	i	1	25*	5	18%*	i	-0.87	-17
CCc1ccc([C@H]2C[C@H]3[C@H]4C(=O)N(c5ccccc5)C(=O)[C@H]4CC(=O)[C@@H]3CN2S(=O)(=O)c2ccc(C)cc2)cc1	5	nt	nt	0	nt	2	nt	nt	nt	nt
CCOC(=O)C(C)Sc1nc2c(c(-c3cccs3)c1C#N)CCC2 (stereo not given)	-4	4	i	0	i	2	i	i	-1.3	-7
COC(=O)c1cc(=O)nc(NN=Cc2ccco2)s1	0	nt	nt	1	nt	13	nt	nt	nt	nt
COc1ccc(-c2csc(=Nc3ccccc3)n2CCO)cc1	-5	0	i	7	100*	13	44%*	i	-1.2	0
COc1cc(Nc2nc3ccccc3n3nnnc23)cc(OC)c1OC	16	4	i	1	i	1	i	i	-0.81	-4
CCOc1cc(OCC)cc(C(=O)N2CCC[C@H]2C(=O)N2CCC[C@H]2C(=O)N(C)Cc2ccccc2)c1	-14	nt	nt	2	nt	16	nt	nt	nt	nt
O=C(NCCCN1CCOCC1)c1c(-c2ccccc2)oc2c1C(OCCCCCO)CCC2 (stereo not given)	-23	nt	nt	1	nt	23	nt	nt	nt	nt
SMILES	CHO-K1 Ca antag	NTR1 agonist	ANO1 activ	CHO-K1 Ca ag	ANO1 block	M1 PAM parental	TMEM16A reconf	TMEM16A Ca cntr	Parental YFP cnt	ClC-1 rat inh
Fc1ccc(NC(=S)Nc2ccc(Cl)cc2Cl)cc1	nt	2	nt	nt	100*	nt	20%*	i	-1.1	-10
N#C/C(=C\c1ccc(O)c(O)c1)S(=O)(=O)c1ccccc1	2	0	i	1	i	9	41%*	i	-0.81	4
COc1ccccc1CNC(=O)c1nn(-c2ccc(C)cc2)c(=O)c2c1c1ccccc1n2C	4	6	i	0	i	-6	i	i	-1.3	-4
C[N+](C)(C)CCNC(=O)c1ccccc1	5	nt	nt	-1	nt	-13	nt	nt	nt	nt
CCOC(=O)c1c(NC(=O)CSc2nc3cc(Cl)ccc3s2)sc(C(C)=O)c1C	nt	4	nt	nt	i	nt	nt	nt	nt	nt
NC(Cc1ccc(C(F)(F)F)cc1)c1csc(NC(=O)NCCc2ccccc2)n1 (stereo not given)	14	nt	nt	8	nt	10	nt	nt	nt	nt
CCCCOc1ccccc1Cn1c(=O)oc2ccc(C)cc21	11	10	i	-1	100*	-2	i	i	-1.2	-8
CC(=O)c1cccc(N=c2scc(-c3ccc(S(=O)(=O)N4CCOCC4)cc3)n2CCO)c1	32*	3	i	10	25*	-6	38%*	i	-1	-18
O=C(CCc1ccccc1)Nc1ccccc1F	-18	1	i	1	100*	21	i	i	-1	-4
Cc1cc(Br)cn2c(Cc3ccsc3)c(-c3ccco3)nc12	-14	nt	nt	0	nt	15	nt	nt	nt	nt
COc1ccc(C(=O)N2CCc3ccccc3C2)cc1S(=O)(=O)N1CCCC1	1	nt	nt	1	nt	-14	nt	nt	nt	nt
CC(OC(=O)c1cc(Br)ccc1O)C(=O)Nc1ccc(S(=O)(=O)N2CCCC2)cc1 (stereo not given)	8	5	i	7	100*	-30	62%*	i	-1	-19
CN(C)c1nccc(N(Cc2ccccc2)Cc2ccccc2)c1C#N	-10	4	i	0	25*	7	i	i	-1.2	-8
CC1CCN(S(=O)(=O)c2ccc(NC(=O)Cc3ccc(S(=O)(=O)N4CCOCC4)s3)cc2)CC1	-3	3	i	3	i	-5	nt	nt	nt	nt

Screening results (PubChem)
